Results taken from PubChem BioAssay AID1159580 (chemical genetic matrix, 2015).
Values joined by “and” are separate entries in the source; they are usually repeats but may differ in a detail not shown here. Identical values can stand only once. The campaign covered roughly 5,500 compounds. About 2,000 (36%) were called active. Another 18% or so got no clear call; they are omitted. Rule as the data show it: active = normalized growth mostly below about 0.91 (no sharp cut-off); inconclusive = no clear call, values can overlap the other calls; inactive = mostly above about 0.92. The list shows a part of the results.

Test: chemical genetic growth profiling, strain panel (AID 1159580);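 also: tested at 20 µM; growth read once vehicle control cultures reached saturation at 30 °C; 1 = growth at the plate median or of vehicle wells; lower values mean less growth of the strain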
Conditions: S. cerevisiae deletion strains, growth OD

Measured: normalized growth

O=C(O)C1(O)C[C@@H](O)C(O)[C@H](O)C1 (stereo partly drawn)
inactive: locus YAL021C, strain ccr4, hits give low values 0.984 | locus YAL026C, strain drs2, hits give low values 0.985 | locus YAL030W, strain snc1, hits give low values 0.987 | locus YBL061C, strain skt5, hits give low values 0.968 | locus YBR009C, strain hhf1, hits give low values 1 | locus YBR021W, strain FUR4, hits give low values 1.01 | locus YBR023C, strain chs3, hits give low values 0.97 | locus YBR171W, strain sec66, hits give low values 0.983 | locus YBR229C, strain ROT2, hits give low values 1 | locus YBR231C, strain swc5, hits give low values 0.983 | locus YBR279W, strain paf1, hits give low values 0.985 | locus YCL011C, strain gbp2, hits give low values 0.978 | locus YCL016C, strain dcc1, hits give low values 0.973 | locus YCL029C, strain bik1, hits give low values 1.03 | locus YCL069W, strain vba3, hits give low values 0.988 | locus YCR088W, strain abp1, hits give low values 0.979 | locus YDL005C, strain med2, hits give low values 0.957 | locus YDL035C, strain GPR1, hits give low values 0.99 | locus YDL040C, strain nat1, hits give low values 0.979 | locus YDL074C, strain BRE1, hits give low values 1.04 | locus YDL101C, strain DUN1, hits give low values 1.01 | locus YDL185W, strain tfp1, hits give low values 1.02 | locus YDL192W, strain arf1, hits give low values 1.02 | locus YDR001C, strain nth1, hits give low values 0.975 | locus YDR069C, strain doa4, hits give low values 0.993 | locus YDR101C, strain arx1, hits give low values 1.02 | locus YDR137W, strain rgp1, hits give low values 0.996 | locus YDR150W, strain NUM1, hits give low values 1.01 | locus YDR159W, strain sac3, hits give low values 1 | locus YDR162C, strain NBP2, hits give low values 1.02 | locus YDR195W, strain ref2 0.959 | locus YDR297W, strain sur2, hits give low values 0.995 | locus YDR318W, strain mcm21, hits give low values 0.997 | locus YDR334W, strain swr1, hits give low values 0.962 | locus YDR335W, strain msn5, hits give low values 0.978 | locus YDR388W, hits give low values 1.01 | locus YDR392W, strain spt3, hits give low values 0.994 | locus YDR502C, strain sam2, hits give low values 1.01 | locus YEL003W, strain gim4, hits give low values 0.983 | locus YEL037C, strain rad23, hits give low values 0.98 | locus YEL061C, strain CIN8 (second series), hits give low values 0.98 | locus YEL061C, strain CIN8, hits give low values 1.01 | locus YER015W, strain faa2, hits give low values 0.975 | locus YER016W, strain bim1, hits give low values 0.967 | locus YER110C, hits give low values 1.02 | locus YER111C, strain swi4, hits give low values 0.966 | locus YER155C, strain BEM2 (second series), hits give low values 0.969 | locus YER155C, strain BEM2, hits give low values 1 | locus YER167W, strain BCK2, hits give low values 0.996 | locus YFR010W, strain ubp6, hits give low values 0.992 | locus YGL078C, strain dbp3, hits give low values 0.998 | locus YGL086W, strain mad1, hits give low values 1.05 | locus YGL167C, strain pmr1, hits give low values 0.976 | locus YGL173C, strain kem1, hits give low values 0.973 | locus YGL227W, strain vid30, hits give low values 0.979 | locus YGL240W, strain doc1, hits give low values 0.975 | locus YGL248W, strain PDE1, hits give low values 1 | locus YGL253W, strain hxk2, hits give low values 0.989 | locus YGR135W, strain pre9, hits give low values 1.01 | locus YGR229C, strain SMI1, hits give low values 1.02 | locus YGR252W, strain gcn5, hits give low values 0.954 | locus YHR013C, strain ard1, hits give low values 0.964 | locus YHR027C, strain rpn1, hits give low values 0.994 | locus YHR030C, strain SLT2, hits give low values 1.01 | locus YHR079C, strain IRE1 (second series), hits give low values 1.01 | locus YHR079C, strain IRE1, hits give low values 1 | locus YHR094C, strain hxt1, hits give low values 1.01 | locus YHR129C, strain ARP1, hits give low values 1.01 | locus YHR142W, strain chs7, hits give low values 0.982 | locus YHR200W, strain rpn10, hits give low values 1.01 | locus YIL066C, strain RNR3, hits give low values 1.01 | locus YIL073C, strain SPO22, hits give low values 1.06 | locus YIL125W, strain kgd1, hits give low values 1.02 | locus YIR030C, strain dcg1, hits give low values 1.01 | locus YJL092W, strain hpr5, hits give low values 0.979 | locus YJL095W, strain BCK1 (second series), hits give low values 0.997 | locus YJL095W, strain BCK1, hits give low values 0.993 and 1 | locus YJL115W, strain asf1, hits give low values 0.974 | locus YJL129C, strain trk1, hits give low values 0.984 | locus YJL134W, strain LCB3, hits give low values 1.01 | locus YJL154C, strain vps35, hits give low values 0.971 | locus YJL164C, strain tpk1, hits give low values 0.981 | locus YJL166W, strain qcr8, hits give low values 1.01 | locus YJL168C, strain set2, hits give low values 1.01 | locus YJL187C, strain SWE1 (second series), hits give low values 1.01 | locus YJL187C, strain SWE1, hits give low values 0.98 | locus YJR043C, strain POL32, hits give low values 1.01 | locus YJR066W, strain TOR1, hits give low values 0.957 | locus YKL009W, strain mrt4, hits give low values 1.01 | locus YKL068W, hits give low values 1.01 | locus YKL085W, strain MDH1 (second series), hits give low values 1.01 | locus YKL085W, strain MDH1, hits give low values 1.01 | locus YKL160W, strain elf1, hits give low values 0.978 | locus YKR001C, strain vps1, hits give low values 1.04 | locus YKR026C, strain gcn3, hits give low values 0.986 | locus YKR091W, strain srl3, hits give low values 0.986 | locus YLL001W, strain dnm1, hits give low values 0.962 | locus YLL026W, hits give low values 0.978 | locus YLL041C, strain sdh2, hits give low values 1 | locus YLR027C, strain aat2, hits give low values 0.981 | locus YLR039C, strain RIC1, hits give low values 1.07 | locus YLR058C, strain SHM2, hits give low values 1.01 | locus YLR102C, strain apc9, hits give low values 1.01 | locus YLR113W, strain HOG1, hits give low values 1.02 | locus YLR221C, strain rsa3, hits give low values 0.987 | locus YLR258W, strain gsy2, hits give low values 0.973 | locus YLR262C, strain YPT6 (second series), hits give low values 1.04 | locus YLR262C, strain YPT6, hits give low values 1.1 | locus YLR268W, strain sec22, hits give low values 1.04 | locus YLR320W, strain mms22, hits give low values 0.974 | locus YLR330W, strain CHS5, hits give low values 1 | locus YLR342W, strain FKS1 (second series), hits give low values 1.01 | locus YLR342W, strain FKS1, hits give low values 0.976 | locus YLR357W, strain rsc2, hits give low values 0.995 | locus YLR370C, strain arc18, hits give low values 0.992 | locus YLR371W, strain rom2, hits give low values 1.02 | locus YLR384C, strain iki3, hits give low values 0.983 | locus YLR418C, strain cdc73, hits give low values 1.01 | locus YML016C, strain PPZ1, hits give low values 1.01 | locus YML032C, strain rad52, hits give low values 0.989 | locus YML120C, strain ndi1, hits give low values 0.968 | locus YML124C, strain tub3, hits give low values 1.01 | locus YMR058W, strain fet3, hits give low values 0.964 | locus YMR078C, strain ctf18, hits give low values 1.02 | locus YMR125W, strain sto1, hits give low values 0.972 | locus YMR129W, hits give low values 0.976 | locus YMR205C, strain PFK2, hits give low values 0.984 | locus YMR223W, strain ubp8, hits give low values 1 | locus YMR231W, strain pep5, hits give low values 0.972 | locus YMR263W, strain SAP30, hits give low values 1.01 | locus YMR307W, strain GAS1, hits give low values 0.994 | locus YNL067W, strain RPL9B, hits give low values 1.01 | locus YNL071W, strain lat1, hits give low values 0.989 | locus YNL183C, strain NPR1, hits give low values 0.953 | locus YNL209W, strain ssb2, hits give low values 0.983 | locus YNL233W, strain BNI4, hits give low values 1.01 | locus YNL248C, strain rpa49, hits give low values 0.98 | locus YNL250W, strain rad50, hits give low values 1.02 | locus YNL271C, strain bni1, hits give low values 1.02 | locus YNL298W, strain CLA4, hits give low values 1.02 | locus YNL307C, strain MCK1, hits give low values 1.02 | locus YNL322C, strain KRE1 (second series), hits give low values 0.969 | locus YNR049C, strain mso1, hits give low values 0.963 | locus YNR052C, strain pop2, hits give low values 0.999 | locus YOL012C, strain htz1 0.956 | locus YOL147C, strain pex11, hits give low values 1.02 | locus YOR001W, strain rrp6, hits give low values 1 | locus YOR061W, strain CKA2, hits give low values 1.01 | locus YOR069W, strain VPS5, hits give low values 1.01 | locus YOR070C, strain gyp1, hits give low values 0.962 | locus YOR080W, strain dia2, hits give low values 0.972 | locus YOR083W, strain WHI5, hits give low values 0.981 | locus YOR106W, strain vam3, hits give low values 1 | locus YOR136W, strain idh2, hits give low values 1.03 | locus YOR144C, strain elg1, hits give low values 1.02 | locus YOR184W, strain ser1, hits give low values 1.01 | locus YOR231W, strain MKK1, hits give low values 0.997 | locus YOR265W, strain rbl2, hits give low values 0.989 | locus YOR270C, strain vph1, hits give low values 1.03 | locus YOR290C, strain snf2, hits give low values 0.992 | locus YOR316C, strain cot1, hits give low values 1.01 | locus YPL051W, strain arl3, hits give low values 0.992 | locus YPL055C, strain LGE1, hits give low values 1.01 | locus YPL078C, strain atp4, hits give low values 0.982 | locus YPL106C, strain sse1, hits give low values 0.961 | locus YPL240C, strain hsp82, hits give low values 1.01 | locus YPL241C, strain CIN2, hits give low values 1.02 | locus YPL256C, strain CLN2, hits give low values 0.992 | locus YPR119W, strain clb2, hits give low values 1.01 | locus YPR141C, strain kar3, hits give low values 1.01 | locus YPR163C, strain tif3, hits give low values 1.03 | locus YPR167C, strain met16, hits give low values 1.01 | strain wtn01, hits give low values 1.05
